Laboratory results taken from PubChem BioAssay AID1259309 (ICCB-Longwood Screening Facility, Harvard Medical School, 2017).
“And” between values parts separate entries of the source, which are not always exact repeats. Equal values may be shown once. In all, about 330,000 compounds went through this assay and about 1,800 (0.55%) were called active. This is one part of a sample in which actives are shown more often than they occur. Cut-off read from the data, not from the text of the source: active = growth inhibition above about 68%; inactive = the rest.

assay: growth inhibition of ugtP-null S. aureus, primary screen, RN4220 ugtP deletion, OD600 (AID 1259309); conditions: 16 h, active compounds read high;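 note: plate controls were untreated wells for no effect and antibiotic for full effect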

Structure (SMILES) | growth inhibition
COc1ccccc1CN(C)C(=O)c1cc2ccccc2o1 | 9.31% (inactive)
O=C(Nc1nnc(C2COc3ccccc3O2)o1)c1ccc(F)cc1 (stereo not given) | 90.2% (active)
O=C(NN=C/C=C/c1ccco1)c1cccnc1 | -1.13% (inactive)
COc1ccc(CN(Cc2ccc(OC)cc2)C(=O)c2cccs2)cc1 | 43.4% (inactive)
CCC(C)Sc1ccc(C2N[C@@](C)(C(=O)OC)C3C(=O)N(C)C(=O)C23)cc1 (stereo not given in full) | 2.56% (inactive)
Clc1ccc(Nc2ccc3ccccc3n2)cc1 | -34.6% (inactive)
CC(=NNC(=O)C1CC1c1ccccc1)c1cccs1 (stereo not given) | 3.01% (inactive)
N#C/C(=C/c1ccc(Cl)cc1)NC(=O)c1ccccc1 | -7.93% (inactive)
Cc1ccc(C)c(NC(=O)c2cc(-c3cc(C)cc(C)c3O)n[nH]2)c1 | 99.5% (active)
CCCC1CCCCC=CCCCC(=O)OCCN1C(=O)OC(C)(C)C (stereo not given) | -29.8% (inactive) and -2.83% (inactive)
CC[C@@]12C(=O)N(c3ccccc3)C(=O)N1C(c1cccc(C)c1)C1C(=O)N(Cc3ccccc3)C(=O)C12 (stereo not given in full) | 3.88% (inactive)
Cc1nn(-c2ccccc2)c(C)c1C=NNC(=O)c1cc(-c2ccc(Br)s2)[nH]n1 | -11.7% (inactive)
C[C@]12CCC3c4ccc(O)cc4CCC3C1CCC2OC(=O)CCC(=O)O (stereo not given in full) | 1.18% (inactive)
CC1=CC(=C(C#N)c2nc3ccccc3s2)C=C(C)N1c1ccc(F)cc1F | 3.53% (inactive)
CC(=NOCC(=O)OCC(=O)Nc1cc(S(C)(=O)=O)ccc1Cl)c1ccc2c(c1)OCO2 | 4.9% (inactive)
O=C1C=C(c2cccc(CO)c2)CC(c2ccc(Cl)cc2)C1 (stereo not given) | 7.76% (inactive)
CCCc1c(C(=O)NN=Cc2ccncc2)nnn1-c1nonc1N | -1.92% (inactive)
Cc1ccc(C=NNC(=O)CSc2nc3ccccc3c(=O)n2-c2ccccc2)s1 | -33.9% (inactive)
Cc1ccc(-c2csc(-c3c[nH]c4ccccc34)n2)cc1 | 89.5% (active)
O=C(Nc1nnc(-c2ccco2)o1)c1ccc(S(=O)(=O)N2CCOCC2)cc1 | 11.9% (inactive)
COc1ccc(S(=O)(=O)N2CCN(c3ncnc4c(-c5ccccc5)nsc34)CC2)cc1 | 5.08% (inactive)
COc1ccc(-c2cc(C3CCN(c4ncccc4[N+](=O)[O-])CC3)[nH]n2)cc1 | 100% (active)
FC(F)(F)c1cccc(NC(=S)Nc2cccc(Cl)c2)c1 | 93.1% (active)
CSc1sccc1C=NNC(=O)c1ccncc1 | -0.193% (inactive)

Structure (SMILES) | growth inhibition
COc1ccc(S(=O)(=O)Nc2cccc3c2OC(CN(C)Cc2ccc(Cl)c(Cl)c2)C(C)CN(C(C)CO)C3=O)cc1 (stereo not given) | 11.2% (inactive)
CCc1nnc(NN=Cc2c(Cl)cccc2Cl)n1N | -4.51% (inactive)
COC(=O)C1C[C@@]2(O)C(O)C(O)C(O)CC2N1Cc1cc(F)ccc1F (stereo not given in full) | -1.93% (inactive)
Cc1c(CCOC(=O)CC23CC4CC(CC(C)(C4)C2)C3)sc[n+]1Cc1ccc([N+](=O)[O-])cc1 | 101% (active) and 100% (active)
O=C(O)CC1(CC(=O)Nc2cccc(C(F)(F)F)c2)CCCC1 | -0.923% (inactive)
CC(=NNC(=O)c1ccncc1)c1ccc(NC(=O)c2ccc(Cl)cc2Cl)cc1 | -4.36% (inactive)
COc1ccc(Cl)cc1C(=O)NNC(=S)NC(=O)/C=C/c1ccco1 | -0.168% (inactive)
CC1CN(C(C)CO)C(=O)c2cc(NS(=O)(=O)c3ccccc3)ccc2OC1CN(C)C(=O)Nc1ccc2c(c1)OCO2 (stereo not given) | 1.83% (inactive)
Cc1csc(Nc2ccc(Cl)cc2)[n+]1-c1ccc(Cl)cc1 | 94.3% (active)
Nc1nonc1C(=O)NN=Cc1ccc([N+](=O)[O-])o1 | 70.5% (inactive)
Cc1cc(C=NNC(=O)c2ccccn2)c(C)n1-c1cccc([N+](=O)[O-])c1 | 6.51% (inactive)
COc1ccc(-c2cnnc(NN=Cc3ccc(OC)c(OC)c3)n2)cc1 | -0.988% (inactive)
CCOc1ccc2c(c1)C(c1ccc(C)cc1)=NNC(c1ccc(C)cc1)=N2 | 10.8% (inactive)
CC(C)CCn1c(=O)c(C(=O)NN=Cc2cccc(F)c2)c(O)c2ccccc21 | 99% (active)
C#CCOCCOCCOCCNc1nc(N2CCN(C(=O)C(CCCCN)n3cc(CCCC)nn3)CC2)nc(N2CCN(C(=O)C(C(C)CC)n3cc(CCCN=C(N)N)nn3)CC2)n1 (stereo not given) | 11.2% (inactive)
Cc1ccc(SC(=NS(=O)(=O)c2ccc(Cl)cc2)c2ccccc2)cc1 | 60.7% (inactive)
COc1ccc(Cl)cc1NC(=O)CN(C)C(=O)CNC(=O)C12CC3CC(CC(C3)C1)C2 | -1.84% (inactive)
CC(=NNC(=O)c1c(-c2ccccc2Cl)noc1C)c1cccc(NC(=O)C(C)C)c1 | -1.85% (inactive)
COc1cc(C(=O)NN=Cc2cc([N+](=O)[O-])cs2)cc(OC)c1OC | 2.4% (inactive)
O=[N+]([O-])c1c(NCCO)cc(Sc2nc3ccccc3s2)c2nonc12 | 99.9% (active)
COc1ccc(Cl)cc1NC(=O)CN(C)C(=O)c1cc2ccccc2cc1OC | -3.53% (inactive)
COc1ccccc1C(=O)NC(=S)Nc1ccccc1N1CCCCC1 | 93.3% (active)
Cc1ccc(O)c(-c2cc(C(=O)NCc3ccccc3)[nH]n2)c1 | 7.53% (inactive)
S=C(NCCN1CCOCC1)NN=Cc1ccccc1 | -0.962% (inactive)

Structure (SMILES) | growth inhibition
CC[C@@]12C(=O)N(c3cccc(F)c3)C(=O)N1C(c1ccc(Br)cc1)C1C(=O)N(C(C)(C)C)C(=O)C12 (stereo not given in full) | -3.27% (inactive)
CCN1C(=O)C2C(C1=O)C(c1ccccc1)N1C(=O)c3ccccc3NC(=O)C21 (stereo not given) | -13.8% (inactive)
CN1CCSC1=CC=C1C(=O)N(C)C(=S)N1C | -5.24% (inactive)
CON=Cc1cc(C(=O)c2ccc(Cl)cc2Cl)cn1C | -4.32% (inactive)
Cc1nn(-c2ccccc2)c(Cl)c1C=NO | -0.481% (inactive)
O=C(OCc1ccc(-c2ccccc2)cc1)c1cccc(O)c1 | 100% (active)
Cc1ccc(NC(=S)Nc2ccc(F)cc2)cc1 | -2.35% (inactive)
NC(=O)C1CCN(C(=O)COc2cccc3cccnc23)CC1 | -13.3% (inactive)
COc1ccc(-c2csc3ncnc(N4CCN(S(=O)(=O)c5cccc(F)c5)CC4)c23)cc1 | -16.7% (inactive)
Oc1ccc(C2Nc3cccc4cccc(c34)N2)cc1 | 96.6% (active)
Cc1ccc(OCC(=O)NNC(=S)NCc2ccccc2)cc1 | -11.7% (inactive)
CN1CCN(c2nc(Nc3ccc(O)cc3)nc3ccccc23)CC1 | -7.09% (inactive)
CC(C)(C)c1cc(C(=O)NN=Cc2ccccn2)n[nH]1 | 4.75% (inactive)
O=C(Nc1nnc(-c2ccccc2)o1)c1cc(-c2cccs2)nc2ccccc12 | 96.3% (active)
Cc1c(CCOC(=O)c2cc([N+](=O)[O-])ccc2Cl)sc[n+]1CCCCS(=O)(=O)[O-] | -10.2% (inactive)
O=C(NN=Cc1ccncc1)c1cccc(NC(=O)c2ccc(Cl)cc2)c1 | -6.73% (inactive)
O=C(/C=C/c1ccco1)NC(=S)Nc1ccccc1Br | 90.7% (active)
COc1ccccc1NC(=O)CC(C)=NNC(=O)c1ccccn1 | 3.4% (inactive)
COc1cc(NC=C2CC(=O)NC(C)=C2C#N)cc(OC)c1OC | -2.01% (inactive)
O=C(COC(=O)c1cc[n+]([O-])cc1)Nc1ccc(Cl)c(C(F)(F)F)c1 | -2.28% (inactive)
COc1ccccc1NC(=O)c1ccc2nc(N3C(=O)CCC3=O)sc2c1 | -9.64% (inactive)
CCN(CC)Cc1c(C(=O)NN=Cc2ccncc2)nnn1-c1nonc1N | 4.89% (inactive)
O=C(COC(=O)c1ccc(F)cc1)NCC1COc2ccccc2O1 (stereo not given) | -4.48% (inactive)
Cc1c(O)ccc(C(Cc2ccc3ccccc3n2)=NN)c1O | 7.02% (inactive)

Structure (SMILES) | growth inhibition
O=C(Nc1ccccc1)Oc1cccc2cccnc12 | 99.7% (active)
COc1ccc(C=NNC(=O)c2ccccc2OC)cc1COc1ccccc1[N+](=O)[O-] | 4.98% (inactive)
CCn1c(SCCC(C)C)nnc1-c1c[nH]c2ccccc12 | -3.66% (inactive)
Fc1cccc(C=NN=Cc2cccc(F)c2)c1 | 2.16% (inactive)
CC1CN(C(=S)Nc2ccccc2F)CC(C)O1 (stereo not given) | 2.47% (inactive)
COC(=O)C1=C(C(=O)OC)C2N(C)c3ccccc3[C@@]23CC(CO)N(C(=O)c2cccs2)C3=N1 (stereo not given in full) | 3.42% (inactive)
COc1ccc(CC(=O)NCC(=O)NN=Cc2ccc(C)o2)cc1 | 8.44% (inactive)
CCOc1ccc(-c2c(C(=O)NN=C(C)c3ccccc3OC)nnn2-c2nonc2N)cc1 | 7.28% (inactive)
COc1ccccc1NC(=S)N1CCN(c2ccc(F)cc2)CC1 | 6.45% (inactive)
CCCCC1CC1C(NC(=O)c1cccs1)c1ccc(C(F)(F)F)cc1 (stereo not given) | 3.18% (inactive)
Cc1ccc(C(=O)NCCN2C3=NCC(Cc4ccc(O)cc4)N3CC2Cc2ccc(O)cc2)cc1Br (stereo not given) | -5.82% (inactive)
COc1ccc(Cl)cc1NC(=O)CN(C)C(=O)CCCc1c[nH]c2ccccc12 | 98.4% (active)
CC1(C)c2[nH]c3ccccc3c2CC2C(=O)N(Cc3ccccc3F)C(=O)N21 (stereo not given) | 2.24% (inactive) and -4.9% (inactive)
C/C(C=NNC(=O)c1nnn(-c2nonc2N)c1C(C)C)=C\c1ccccc1 | -3.08% (inactive)
CCCCCCCCCCCCn1ccc(=N)cc1 | 101% (active)
COC(=O)NN=Cc1cc(Br)ccc1OCc1ccccc1 | 20.2% (inactive)
COc1cc(NS(=O)(=O)c2ccc(NC(=O)c3ccc([N+](=O)[O-])cc3)cc2)ncn1 | 2.78% (inactive)
COc1cc(CCCN2C(=O)C(=O)NCC2CC2CCCCC2)cc(OC)c1OC (stereo not given) | 2.58% (inactive)
O=C(Nc1nnc(-c2ccc(Cl)cc2)o1)c1ccccc1Br | 97.7% (active)
Cc1nn(-c2ccccc2)c(Cl)c1/C=C/C(=O)c1ccc(O)cc1 | 86.2% (active)
Cc1nnc(SCc2cc(=O)[nH]c(N3CCN(Cc4ccccc4)CC3)n2)s1 | 0.849% (inactive)
COc1ccc(CNC(=O)Cc2ccc(-c3ccccc3)cc2)cc1OC | -1.11% (inactive)
COc1ccc(C=NNC(=O)COc2ccc(C(C)(C)C)cc2)cc1Cn1nc(C)cc1C | 0.349% (inactive)
